From PubChem BioAssay (EPA / NIEHS)
Several values for one entry are separate records, joined by “and”; a condition that tells them apart may be missing. Identical values can stand only once. Records with an inconclusive call do not appear. Activity calls are given as the source filed them. Rule for the calls, unless noted: active = hit-call score of the fitted dose curve at least 0.9, where 1 is the maximum; inconclusive = response in the unintended direction; inactive = score below 0.9.

Assays:
[1] = Tanguay_ZF_120hpf_SWIM_legacy: (Legacy) Oregon State University Tanguay Lab 120 Hour Post-fertilization zebrafish Assay for Swim Bladder Malformation (AID 2283654);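 note: swim bladder malformation in each larva scored yes or no under brightfield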
Outline: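 Dechorionated Tropical 5D wild-type embryos, placed singly from 6 hpf, were statically exposed at 28C to 120 hpf with 0.64% DMSO final; swim bladder malformation was scored present/absent by brightfield microscopy, gain of signal relative to DMSO controls.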

[2] = Tanguay_ZF_120hpf_TRUN_legacy: (Legacy) Oregon State University Tanguay Lab 120 Hour Post-fertilization zebrafish Assay for Truncated Body (AID 2283655)
Outline: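 Binary presence/absence of truncated body is recorded at 120 hpf by brightfield, with non-mortality endpoints skipped after death. Exposure is static from 6 hpf in sealed dark plates at 28C, using dechorionated wild-type zebrafish, 0.64% DMSO.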

[3] = Tanguay_ZF_120hpf_NC_legacy: (Legacy) Oregon State University Tanguay Lab 120 Hour Post-fertilization zebrafish Assay for Notochord and Tail Malformation (AID 2283656)
Outline: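 Dechorionated Tropical 5D wild-type zebrafish embryos, one per well from 6 hpf, statically exposed to 120 hpf at 28C in 0.64% DMSO final. Notochord distortion scored present/absent by brightfield; dead embryos excluded.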

[4] = test system: Thyroperoxidase (TPO), gene 54314; test: CCTE_Simmons_AUR_rTPO: CCTE's Amplex UltraRed Assay for Thyroperoxidase (TPO) Inhibition, Simmons Lab (AID 2283662);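 for AC50: potency for loss of signal meaning inhibition of peroxidase activity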
Outline: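 Rat thyroid microsomes (5 ug protein) with 25 uM Amplex UltraRed and 300 uM H2O2 in 200 mM phosphate buffer, 30 min at 37C in dark; fluorescence 544/590 nm. Eight concentrations, 5 nM–87.5 uM final, 0.5% DMSO, triplicate biological replicates.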

[5] = CCTE_Simmons_CellTiterGLO_HEK293T: Viability Assessment in CCTE's Assays for Thyroperoxidase (TPO) Inhibition, Simmons Lab (AID 2283665);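 for AC50: cells exposed to compound for 24 h before readout; actives reduce ATP signal below DMSO vehicle meaning cytotoxicity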
Outline: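 HEK293T, 10 000 cells/well, DMEM + 1% FBS; 8-pt titration 5 nM–87.5 uM [final], 0.5% DMSO; 24 hr, 37C, 5% CO2; CellTiter-Glo luminescence; n=3 biological replicates.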

[6] = Tanguay_ZF_120hpf_TR_legacy: (Legacy) Oregon State University Tanguay Lab 120 Hour Post-fertilization zebrafish Assay for Touch Response (AID 2283667)
Outline: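 Tropical 5D wild-type zebrafish embryos were exposed statically in sealed, foil-covered plates at 28C until 120 hpf, with 0.64% (vol/vol) final DMSO. Touch response was scored as present or absent; embryos that died were not scored.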

[7] = CCTE_Padilla_ZF_144hpf_TERATOSCORE: (Legacy) CCTE's 144 Hour Post-fertilization zebrafish Assay Teratoscore, Padilla Lab (AID 2283679; active = hit-call score of the fitted dose curve at least 0.9, where 1 is the maximum; inactive = score below 0.9;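 for AC50: zebrafish embryos with chorions exposed by immersion from 6-8 hpf to 5 dpf with daily renewal; teratogenicity score from eye scoring of death hatching and malformations at 144 hpf; higher score means more developmental defects relative to DMSO baseline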)
Outline: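 Larvae scored by eye at 144 hpf for death, hatching and malformations after a day in clean Hanks'. Before that, daily-renewed exposure at 80 uM (0.4% DMSO, 26C) from roughly 6-8 hpf through 5 dpf, 4 embryos per chemical.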

[8] = STM_H9_OrnithineISnorm_perc: Stemina devTOX quickPredict H9 human embryonic stem cell (hESC)-based Assay for Ornithine (ORN) Metabolite Biomarker, Normalized (AID 2283712; active = hit-call score of the fitted dose curve at least 0.9, where 1 is the maximum; inactive = score below 0.9;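 note: ornithine released into spent medium during last day measured by mass spectrometry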)
Outline: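 H9 human embryonic stem cells kept pluripotent receive test chemical over 72 h, refreshed daily by media exchange. Media from the closing 24 h is deproteinized and analysed by UPLC-HRMS on an amide column; ornithine signal is scaled to labelled standard and vehicle.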

[9] = STM_H9_CystineISnorm_perc: Stemina devTOX quickPredict H9 human embryonic stem cell (hESC)-based Assay for Cystine (CYSS) Metabolite Biomarker, Normalized (AID 2283713; active = hit-call score of the fitted dose curve at least 0.9, where 1 is the maximum; inactive = score below 0.9)
Outline: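 H9 hESC, pluripotent; compound 72h, re-dosed q24h with medium change. Last-24h medium → 40% acetonitrile deproteinization → UPLC-HRMS. CYSS area / C13-CYSS standard, then % of 0.1% DMSO median.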

[10] = STM_H9_OrnCyssISnorm_ratio: Stemina devTOX quickPredict H9 human embryonic stem cell (hESC)-based Assay for Ornithine (ORN):Cystine (CYSS) Ratio (AID 2283714)
Outline: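 Undifferentiated H9 hESCs were exposed to compound for 72h with media and chemical replaced every 24h. Final 24-h conditioned media were deproteinized and analysed by UPLC-HRMS. ORN and CYSS peak areas were normalized to C13 internal standards and the ratio taken versus 0.1% DMSO.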

[11] = Tanguay_ZF_120hpf_ActivityScore_legacy: (Legacy) Oregon State University Tanguay Lab 120 Hour Post-fertilization zebrafish Assay Score for Activity (AID 2283742)
Outline: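 Tropical 5D wild-type zebrafish embryos, dechorionated with pronase at 4 hpf, were exposed singly from 6 hpf to 120 hpf statically at 28C in 0.64% DMSO. Malformations and mortality were scored as binary by brightfield, with the activity score combining 18 morphology components.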

[12] = test system: Thyroperoxidase (TPO), gene 445522; test: CCTE_Simmons_GUA_TPO: CCTE's Guaiacol Assay for Thyroperoxidase (TPO) Inhibition, Simmons Lab (AID 2283750)
Outline: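 Porcine thyroid microsomes (25 ug) in 200mM potassium phosphate, preincubated 30 s at 37C with compound (8 concentrations, 5 nM–87.5 uM) and 35mM guaiacol; 1mM H2O2 starts reaction. Absorbance change at 450nm over first 80 s; loss of signal versus DMSO, three replicates.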

[13] = ArunA_CellTiter_hNC: Viability Assessment in the ArunA Biomedical's Oris Neural Crest (hNC) Cell Migration Assay (AID 2283752)
Outline: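 Cell titer was measured with the CellTiter Aqueous One reagent after 72 h of chemical dosing. Cells were H9-derived embryonic neural crest stem cells seeded on Matrigel, 60,000 per well, and given 16 h at 37C beforehand.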

[14] = ArunA_CellTiter_hNP: Viability Assessment in the ArunA Biomedical's Oris Neural Crest (hNC) Cell Migration Assay (AID 2283753)
Outline: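 H9-derived hNP1 neuroprogenitors, 60,000/well on Matrigel, cultured 16 h, then 72 h chemical exposure in test medium. Cell titer via CellTiter Aqueous One; positive-direction fit vs DMSO.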

[15] = ArunA_Migration_hNP: ArunA Biomedical's Oris Neuroprogenitor (hNP) Cell Migration Assay (AID 2283754)
Outline: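 Human H9-derived hNP1 neuroprogenitors on Matrigel with LIF/bFGF, plated around seeding stoppers for 16 h at 37C; stoppers removed at start of 72 h chemical exposure. Calcein-AM staining, fluorescence 494/517 nm in detection zone; loss-of-signal vs DMSO; cytochalasin D control.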

[16] = ArunA_Migration_hNC: ArunA Biomedical's Oris Neural Crest (hNC) Cell Migration Assay (AID 2283755)
Outline: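 Human H9-derived neural crest stem cells, 60,000/well on Matrigel, 16 h at 37C, then 72 h chemical exposure after seeding-stopper removal. Migration into detection zone read as calcein-AM fluorescence (ex494/em517), relative to DMSO.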

[17] = CEETOX_H295R_MTT_cell_viability: Viability Assessment in the CeeTox HT-H295R MTT Assay (AID 2283718; active = hit-call score of the fitted dose curve at least 0.9, where 1 is the maximum; inactive = score below 0.9;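 for AC50: curve fitted both ways so AC50 may mark viability loss or gain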)
Outline: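 H295R cells prestimulated 48 h with 10 uM forskolin, then exposed 48 h to test chemical (0.1% DMSO final). Viability by MTT (0.5 mg/ml, 4 h, 37 C), absorbance 570/650 nm; percent change versus DMSO, bidirectional fit.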

[18] = read-out: solute carrier (SLC10A1), SLC10A1 (gene 6554); test: LTEA_HepaRG_SLC10A1: Life Technologies and Expression Analysis (LTEA) Assay for solute carrier (SLC10A1) using HepaRG (AID 2283657; active = hit-call score of the fitted dose curve at least 0.9, where 1 is the maximum; inactive = score below 0.9); details: mRNA level, 48 h; actives raise or lower the signal
Outline: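 Differentiated HepaRG cells were plated 48 h, then exposed in serum-free induction medium for 48 h to 8 concentrations (top 100 uM, half-log steps, 0.5% DMSO). SLC10A1 mRNA was quantified by qRT-PCR normalized to ACTB, GAPDH, POLR2A; bidirectional fit versus DMSO.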

[19] = read-out: matrix metalloproteinase-1 (MMP1), MMP1 (gene 4312); test: LTEA_HepaRG_MMP1: Life Technologies and Expression Analysis (LTEA) Assay for matrix metalloproteinase-1 (MMP1) using HepaRG (AID 2283658; active = hit-call score of the fitted dose curve at least 0.9, where 1 is the maximum; inactive = score below 0.9); details: mRNA level, 48 h; actives raise or lower the signal
Outline: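 qRT-PCR (TaqMan, Fluidigm arrays) of MMP1 transcript, normalized against three housekeeping genes and fitted in both directions relative to 0.5% DMSO vehicle. Human HepaRG cultures received duplicate 48 h exposures across 8 points, highest 100 uM with half-log steps.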

[20] = read-out: Cytochrome P450 (CYP24A1_1), CYP24A1 (gene 1591); test: LTEA_HepaRG_CYP24A1_1: Life Technologies and Expression Analysis (LTEA) Assay for Cytochrome P450 (CYP24A1_1) using HepaRG (AID 2283671; active = hit-call score of the fitted dose curve at least 0.9, where 1 is the maximum; inactive = score below 0.9); details: mRNA level, 48 h; actives raise or lower the signal
Outline: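 HepaRG, 48 h exposure, 8-pt half-log series from 100 uM in 0.5% DMSO, duplicates. Readout: TaqMan qRT-PCR of CYP24A1 mRNA, housekeeping-normalized (ACTB/GAPDH/POLR2A). Bidirectional curve fit vs DMSO baseline.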

Measured: AC50

On1ccccc1=S
active: [1] 0.0615 µM | [3] 0.561 µM | [4] 17.5 µM | [7] 27.7 µM | [8] 8.49 µM | [9] 5.86 µM | [10] 7.94 µM | [12] 85.9 µM
inactive: [2] | [5] | [6] | [11]

CC(C)CCO
inactive: [1] | [2] | [3] | [6] | [7] | [8] | [11]
active: [9] 0.118 µM

O=P(OC(CCl)CCl)(OC(CCl)CCl)OC(CCl)CCl
active: [1] 25.9 µM | [2] 36.2 µM | [7] 14.3 µM | [11] 38.3 µM | [16] 1.97 µM
inactive: [3] | [4] | [5] | [8] | [9] | [10] | [13] | [14] | [15]

CCCCCCc1ccc(O)cc1O
inactive: [1] | [2] | [3] | [6]
active: [4] 0.00854 µM | [5] 21.3 µM | [7] 14.9 µM | [11] 43.8 µM

COc1ccc2sc(C(=O)Nc3nnn[nH]3)c(OC(C)C)c2c1
inactive: [1] | [2] | [3] | [6] | [11]
active: [7] 34.4 µM | [8] 1.33 µM | [9] 1.65 µM | [10] 1.52 µM

O=C(O)c1cccc(N(Cc2cccnc2)c2ccc(OC(F)F)c(OC(F)F)c2)c1
active: [4] 31.2 µM | [7] 26.5 µM
inactive: [1] | [2] | [3] | [5] | [6] | [17] | [11]

CC[C@H](C)C(=O)O[C@H]1C[C@@H](C)C=C2C=C[C@H](C)[C@H](CC[C@@H]3C[C@@H](O)CC(=O)O3)[C@H]21
inactive: [1] | [2] | [3] | [5] | [6] | [8] | [17]
active: [4] 40.3 µM and 43.8 µM | [7] 7.47 nM and 5.89 nM and 5.45 nM | [9] 13.2 µM | [10] 6.84 µM | [11] 1.68 µM

O=C(OC[C@H]1O[C@@H](OC(=O)c2cc(O)c(O)c(OC(=O)c3cc(O)c(O)c(O)c3)c2)[C@H](OC(=O)c2cc(O)c(O)c(OC(=O)c3cc(O)c(O)c(O)c3)c2)[C@@H](OC(=O)c2cc(O)c(O)c(OC(=O)c3cc(O)c(O)c(O)c3)c2)[C@@H]1OC(=O)c1cc(O)c(O)c(OC(=O)c2cc(O)c(O)c(O)c2)c1)c1cc(O)c(O)c(OC(=O)c2cc(O)c(O)c(O)c2)c1
active: [4] 1.03 µM | [5] 1.41 µM | [7] 4.71 µM
inactive: [1] | [2] | [3] | [6] | [11]

CC(C)CCCCCCOC(=O)c1ccc(C(=O)OCCCCCCC(C)C)c(C(=O)OCCCCCCC(C)C)c1
inactive: [1] | [2] | [3] | [18] | [19] | [6] | [20] | [11]

CN(C)c1ccc(N=NS(=O)(=O)O)cc1
inactive: [1] | [2] | [3] | [5] | [6] | [11]
active: [4] 21.7 µM | [8] 28.5 µM | [9] 16.9 µM | [10] 20.5 µM

Fc1ccccc1[C@@H](F)COC1CCC(Nc2ncnc3[nH]ncc23)CC1 (stereo partly specified)
active: [7] 13.8 µM | [17] 6.77 µM
inactive: [1] | [2] | [3] | [6] | [8] | [9] | [10] | [11]

CCCCCCCCCCCCc1ccccc1
inactive: [1] | [2] | [3] | [6] | [7] | [8] | [9] | [11]
